KB-3-1 tox: KB-3-1 parental cell cytotoxicity; Potency, µM (highest dose often 46.1 µM), actives largely listed as cytotoxic; KB-3-1 viability, CellTiter-Glo ATP luminescence, 72 h; AID 1347075; 400,000 tested, 1.4% active; further: on the % scale 0 is the no-effect control and ±100 the full control effect; nearly all actives have a fitted effect of over 60% in size
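Cytotoxicity in the drug-sensitive parental line KB-3-1 was scored as loss of CellTiter-Glo luminescence following 72 h incubation with compound. Values come from curve fitting of normalized concentration-response data.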
KB-V1 cytotox: KB-V1 MDR subline cytotoxicity; KB-V1 MDR cells viability, CellTiter-Glo, 72 h; Potency, µM (series often up to 46.1 µM), actives largely listed as cytotoxic; 400,000 tested, 3.4% active; AID 1347076; further: on the % scale 0 is the no-effect control and ±100 the full control effect; nearly all actives have a fitted effect of over 60% in size
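KB-V1, DMEM (no phenol red) + 10% FBS; cpd pin-transferred, titration series; 72 h, 37 degrees C; CellTiter-Glo, luminescence. Data normalized, curve-fit.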
TGFb inhibitor: TGF-b pathway inhibition; Potency, µM (titrated, usually from 46.1 µM), for the others: at the highest dose activity, negative = inhibition, hits mostly inhibitors; 410,000 tested, 1.2% active; AID 588855; HepG2 CAGA-GFP TGF-b/SMAD3 reporter, GFP fluorescence, 18 h; TGF-beta stimulated, 500 pg/mL final; further: on the % scale 0 is the no-effect control and ±100 the full control effect; nearly all actives have a fitted effect of over 65% in size
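Inhibition was scored as loss of TGF-beta-induced (500 pg/mL final, 18 hours, 37 degrees C) GFP in HEPG2 cells carrying a CAGA-GFP reporter, in DMEM with 1% FBS. Well GFP was summed per cell; Activity was normalised to unstimulated and stimulated DMSO wells, then concentration-response fitting.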
ATXN2 expr inh: reduces ATXN2 reporter expression in HEK-293 cells. 360,000 tested, 0.72% active. HEK-293 ATXN2-luciferase reporter, luminescence, 24 h. AID 1745845. Potency, µM (highest dose often 57 µM), inactives show at the highest dose activity change, negative = inhibition, usual class: inhibitors; further: on the % scale 0 is the no-effect control and ±100 the full control effect; nearly all actives have a fitted effect of over 55% in size
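qHTS (up to 57 uM final) was run with 24 h compound exposure of reporter cells at 37 °C. Each well was multiplexed: SteadyGlo luminescence measured ATXN2-luciferase expression after a fluorogenic Gly-Phe-AFC viability readout (25 uM final).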
S2 tox: reduces viability in counter-screen for ATXN expression inhibitors; S2 cells (HEK-293 line with an ATXN2-luciferase reporter) viability, CellTiter-Fluor protease fluorescence, 24 h; Potency, µM (doses to about 56.7 µM), most hits filed as cytotoxic; 400,000 tested, 0.49% active; further: nearly all actives have a fitted effect of over 40% in size
HepG2 viability: counter-screen for TGF-b inhibitors: cytotoxicity in HepG2 cells | 410,000 tested, 0.76% active | Potency, µM (series often up to 46.1 µM), without a hit: at the highest dose activity change, negative = cytotoxicity, most hits filed as cytotoxic | HepG2 CAGA-GFP viability, ATP luminescence, 18 h
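CellTiter-Glo luminescence gave cytotoxicity after 18 hours at 37 degrees C. The cells were HepG2 CAGA-GFP in 1% FBS DMEM, stimulated with 500 pg/mL TGF-beta after compound addition. %Activity was normalised to no-cell wells (complete cell-killing) and DMSO (no toxicity), and curves were fitted and classified.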
* hit, by the source's call; i = inactive; ? = inconclusive; . = no result given. Hits are enriched below; roughly 5.9% of the tested compounds scored in any of these assays. The call rests on the fitted dose curve; in most records, active means well fitted curve in the direction sought with a large enough effect; inconclusive means small, poorly fitted or top-dose-only effect, or another doubt; inactive means no such curve, though single readings can be large; an effect the other way counts as inactive or inconclusive. Potency means the concentration at half of the fitted maximal effect.

SMILES	KB-3-1 tox	KB-V1 cytotox	TGFb inhibitor	ATXN2 expr inh	S2 tox	HepG2 viability
CSc1nnc(CCNC(=O)c2ccc(-c3cccc(F)c3)cc2)n1-c1ccc(F)cc1	.	.	.	.	i	.
O=C(N/C(=C/c1cccs1)C(=O)N1CCCCCC1)c1ccccc1	i	20.6µM*	-34.8%	10.3%	i	34.0%
CCCCC(CC)C(=O)Oc1ccc(O)c(C(C)(C)C)c1 (centres undefined)	i	i	14.1µM*	-34.4%	?	-95.0%
Cc1ccc(N/N=C/c2ccncc2)cc1	i	i	-13.0%	-4.2%	i	-22.9%
Cc1ncsc1C(=O)N1N=C2/C(=C/c3ccccc3)CCCC2C1c1ccccc1 (centres undefined)	?	20.6µM*	?	2.9%	?	-26.5%
COc1cc(Cn2c(=O)sc3ccccc32)ccc1OCCC(C)C	i	i	-16.1%	10.0%	i	-73.0%
COc1cccc(CN(C)CC(=O)Nc2sc3c(c2C#N)CCC3)c1OC	i	i	-3.2%	-21.8%	?	-0.3%
CCOC(=O)c1c(-c2ccccc2)csc1NC(=O)c1cc(-c2ccc(C)c(F)c2)on1	i	i	19.8%	5.4%	i	-0.9%
CCn1cc2nc(SCC(=O)Nc3ccc(C)cc3C)n(Cc3ccc(C)cc3)c(=O)c2n1	.	.	6.9%	.	.	-10.5%
CCc1ccc(-c2cc(C)no2)cc1S(=O)(=O)Nc1ccc(Cl)cc1	?	16.4µM*	?	.	.	-92.4%
Cc1cccc(-n2c(SCc3ccc(C#N)cc3)nnc2-c2c[nH]c3ccccc23)c1	?	3.26µM*	12.7%	?	?	1.0%
FC(F)(F)c1nnc(-c2ccccc2)nc1Sc1ccc(Cl)cc1	?	?	0.0%	28.2µM*	.	-5.4%
CC(C)C[C@H](NC(=O)c1nc[nH]c1C(=O)NCc1ccccc1)C(=O)OC(C)(C)C	i	i	11.2µM*	?	?	-80.4%
COc1ccc(N/C(N)=N/c2nc(CSc3nnc(C)s3)cc(=O)[nH]2)cc1	5.17µM*	i	-26.6%	-31.2%	?	-1.3%
COc1ccccc1NC(=O)CN1CCN(CC(=O)Nc2ccc(C)c(F)c2)CC1	i	i	-12.6%	-21.7%	i	-6.4%
O=C(NCc1ccco1)c1ccc2c(=O)n(Cc3ccco3)c(SCC(=O)N3CCCC3)nc2c1	i	i	-12.9%	1.5%	i	-27.9%
O=S(=O)(Nc1cccc2cccnc12)c1ccc2ccccc2c1	.	.	?	.	.	-24.4%
Cc1ccc2c(c1)nnn2C1CCN(S(=O)(=O)c2ccc(C(=O)N3CC(C)CC(C)C3)cc2)CC1 (centres undefined)	16.4µM*	?	-0.5%	?	i	-9.5%
FC(F)(F)c1cccc(Sc2nc(-c3ccccc3)nnc2C(F)(F)F)c1	20.6µM*	?	-36.9%	?	28.2µM*	-0.4%
COc1ccc(S(=O)(=O)NCc2ccccn2)cc1NC(=O)c1ccccc1C	14.6µM*	?	0.1%	-15.6%	i	-12.2%
COc1ccc(C(=O)NCCn2cc(SCC(=O)Nc3ccccc3)c3ccccc32)cc1OC	i	i	-9.7%	-35.8%	?	0.1%
CC(C)C[C@H]1CNC(=S)N1C[C@H]1CCCN1C[C@H](Cc1ccc(O)cc1)N1C[C@H](Cc2ccc(O)cc2)N(CC2CCCCCC2)C1=S	?	?	?	17.8µM*	12.6µM*	12.6µM*
O=c1cc(-c2c(F)c(F)c(F)c(F)c2F)oc2ccccc12	i	i	-5.5%	22.4µM*	?	-60.7%
CCCN1C(=O)/C(=C/c2c(NCCCOC(C)C)nc3c(C)cccn3c2=O)SC1=S	i	i	14.3%	-4.6%	i	-1.6%

From PubChem
